Results taken from PubChem BioAssay (NCI).
Compounds without any hit were thinned out: in the full panel of roughly 83,000, 20% have a hit.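 Percent growth is the endpoint: 0 to 100 indicates growth inhibition (40 means 60% inhibition), 0 means no net growth, and negative values indicate cell death.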 A number with no mark means an inactive call. Activity calls are given as the source filed them. How the source made its calls: active means growth percent below 10; inactive means the rest.

Legend:
Assay in all cases: NCI-60 one-dose screen, 48 h (100 = growth as untreated, 0 = no growth, -100 = all killed)
SR leukemia = conditions: 10 µM unless noted
RPMI-8226 leukemia = conditions: 10 µM unless noted
OVCAR-8 ovarian = conditions: 10 µM unless noted
OVCAR-5 ovarian = conditions: 10 µM unless noted
OVCAR-4 ovarian = conditions: 10 µM unless noted
SK-OV-3 ovarian = conditions: 10 µM unless noted
IGROV1 ovarian = conditions: 10 µM unless noted
OVCAR-3 ovarian = conditions: 10 µM unless noted
HS 578T breast = conditions: 10 µM
NCI/ADR-RES ovarian = conditions: 10 µM unless noted
T-47D breast = conditions: 10 µM unless noted
BT-549 breast = conditions: 10 µM unless noted
MDA-MB-435 melanoma = conditions: 10 µM unless noted
SW-620 colon = conditions: 10 µM unless noted
MCF7 breast = conditions: 10 µM unless noted
HCT-116 colon = conditions: 10 µM unless noted
HCC-2998 colon = conditions: 10 µM
KM12 colon = conditions: 10 µM unless noted

SMILES | growth (SR leukemia) | growth (RPMI-8226 leukemia) | growth (OVCAR-8 ovarian) | growth (OVCAR-5 ovarian) | growth (OVCAR-4 ovarian) | growth (SK-OV-3 ovarian) | growth (IGROV1 ovarian) | growth (OVCAR-3 ovarian) | growth (HS 578T breast) | growth (NCI/ADR-RES ovarian) | growth (T-47D breast) | growth (BT-549 breast) | growth (MDA-MB-435 melanoma) | growth (SW-620 colon) | growth (MCF7 breast) | growth (HCT-116 colon) | growth (HCC-2998 colon) | growth (KM12 colon)
CSC1=C(N)C(=O)c2[nH]cc(CO)c2C1=N | 6.06% (active) | -32.9% (active) | -62% (active) | -76% (active) | -95.7% (active) | -94.4% (active) | -62.5% (active) | -74.8% (active) | 5% (active) | -23% (active) | -43.8% (active) | -93.5% (active) | -84.1% (active) | -56.2% (active) | -41.8% (active) | -86.7% (active) | -94.1% (active) | -63.4% (active)
CN1CCN(Cc2ccc(NC(=O)c3[nH]ncc3Nc3ncnc4sc5c(c34)CCCC5)cc2)CC1 | -54.3% (active) | -32.1% (active) | -39.6% (active) | -86.8% (active) | -41.4% (active) | -5.01% (active) | -60.9% (active) | -83.8% (active) | -32.5% (active) | -61.7% (active) | 9.76% (active) | -20.7% (active) | -89% (active) | -52% (active) | -67.2% (active) | -96% (active) | -74.9% (active) | 
Cc1ccc(-c2cc3c(SCC(=O)Nc4cc(C(F)(F)F)ccc4Cl)nccn3n2)cc1 | -10.2% (active) | -12.5% (active) | 33.1% | 84.7% | 38.1% | 84.3% | 52.7% | 82.3% | 87% | 42.5% | 101% | 81.2% | 38.7% | 18.2% | 14.7% | 14.7% | 19.5% | 
N#Cc1c(-c2ccc(Cl)cc2)csc1NC(=O)Nc1cccc(C(F)(F)F)c1 | 33% | 3.99% (active) | 11.4% | 42.8% | 10.4% | 9.45% (active) | 33.5% | -3.56% (active) | 47.9% | 11.6% | -5.74% (active) | 26.3% | 14.1% | 22.7% | 12.8% | 1.8% (active) | 19.9% | 12.9%
CCNC(=O)Nc1nc2ccc(Oc3ccnc(C(=O)NC)c3)cc2s1 | 30.4% | 85% | 91.6% | 92.9% | 83% | 88.1% | 90% | 83.1% | 87.3% | 73.3% | 62.6% | 90.6% | 3.1% (active) | 45.8% | 36.9% | 56% | 71.9% | 33.4%
CC(C)(C)C(=O)OCOP(=O)(OCOC(=O)C(C)(C)C)C1CCCN(OC(=O)c2ccccc2)C1=O (stereo unspecified) | 7.15% (active) | -30.8% (active) | 7.36% (active) | 65.5% | 31.9% | 20.6% | 5.28% (active) | 7.34% (active) | 8% (active) | 3.76% (active) | 13.8% | 7.84% (active) | 45.2% | 45.1% | 0.983% (active) | 13% | 25.2% | 
Cc1cc2c(-c3nc4ccccn4c3NC34CC5CC(CC(C5)C3)C4)c(O)c(O)cc2c(O)c1-c1c(C)cc2c(-c3nc4ccccn4c3NC34CC5CC(CC(C5)C3)C4)c(O)c(O)cc2c1O | 13.1% | 24.4% | 12.3% | 29.3% | 21.4% | -11.1% (active) | 21.3% | 27.6% | 21.8% | 9.01% (active) | -0.388% (active) | 9.45% (active) | 16.5% | 23.5% | 12.3% | 12% | 31% | 
NC(=O)c1n[nH]n2c1nc(=O)c1c3c(sc12)CCCC3 | 101% | 94.2% | 101% | 111% | 118% | 105% | 104% | 107% | 110% | 106% | 96.2% | 98.3% | 117% | 100% | 92.3% | 104% | 104% | 
Cc1ccc(N=C2CSc3nnc(-c4csc5c4CCCC5)n3N2)cc1 | 32.2% | 24.7% | 35.1% | 54.4% | 62.1% | 27.6% | 53.3% | -21.4% (active) | 38.8% | 1.16% (active) | 48.2% | 31.3% | -25.1% (active) | 29.9% | 21.4% | 13.9% |  | 
COC(=O)CC[C@@H](C)[C@H]1CC[C@H]2C3CC[C@@H]4C[C@@H]5CC[C@]4(C)[C@@]3(O5)[C@H](Br)[C@@H](Br)[C@]12C (stereo partly specified) | 82.6% | 88.5% | 97.8% | 102% | 85.5% | 80.2% | 103% | 101% | 112% | 103% | 73.7% | 102% | 93.8% | 102% | 87.7% | 74.2% | 94.8% | 
COc1cc2c3c(c1)nc(C)n3CCC2 | 101% | 105% | 96.4% | 102% | 96% | 90.8% | 109% | 109% | 105% | 103% | 95.8% | 94.2% | 100% | 107% | 99.5% | 92.8% | 99.8% | 
COc1ccc2c(CCCC(c3ccccc3)c3ccccc3)c3[n+](cc2c1OC)CCc1cc2c(cc1-3)OCO2 | -35% (active) | -38.8% (active) | -47.6% (active) | 31.8% | -81.3% (active) | -13.4% (active) | 5.13% (active) | -74.6% (active) | -16.8% (active) | 71.7% | -15.6% (active) | -65.6% (active) | -90.7% (active) | 0.287% (active) | -3.37% (active) | -33.9% (active) | -81.9% (active) | -65% (active)
CSc1nc2ncnc(SC)c2[nH]1 | 90.3% | 106% | 103% | 102% | 101% | 79.3% | 114% | 115% | 105% | 108% | 105% | 93.3% | 100% | 109% | 93.1% | 81.4% |  | 
O=c1nc2c(-c3nc4ccccc4s3)n[nH]n2c2sc3c(c12)CCCC3 | 90.6% | 94.3% | 94% | 120% | 115% | 92.3% | 101% | 95% | 94.3% | 96.9% | 78.9% | 94.1% | 110% | 100% | 89.1% | 89.1% | 103% | 
O=C(NO)c1ccc(Cn2c(=O)n(CCc3ccccc3)c(=O)c3ccccc32)cc1 | 20% | 25.8% | 20.2% | 76.5% | 19.2% | 26.3% | 41% | 13.8% | 68.9% | 57.5% | 29% | 52.4% | 19.1% | 20.9% | 27.9% | 4.18% (active) | 62.5% | 25.2%
CC(C)[C@@H]1CC[C@@H]2[C@@H]1[C@H](OC(=O)/C=C/c1ccccc1)[C@]1(C(C)C)C[C@@H](OC(=O)CO)[C@@]2(C)O1 | 41.8% | 53.7% | 16.5% | 109% | 79.4% | 91.3% | 102% | 83.6% | -15.4% (active) | 13.9% | 52.2% | 20.5% | 101% | 99.4% | 71.7% | 65.2% | 79.9% | 82.6%
